Test results from PubChem BioAssay (Tox21).
Several values for one entry are separate records, joined by “and”; a condition that tells them apart may be missing. Equal values may be shown once. Inconclusive results are not listed. The source holds several records for some structures; these can differ, active in one and inactive in another. Activity calls are given as the source filed them. Unless noted, calls come from the whole dose curve; as a rule, active = well fitted curve in the direction sought with a large enough effect in the repeat runs; inconclusive = weak or mixed curves; inactive = no such curve, though single readings can be large; an effect the other way counts as inactive or inconclusive.

Experiments:
[1] = qHTS assay to identify small molecule antagonists of the glucocorticoid receptor (GR) signaling pathway - cell viability counter screen (AID 720693); note: nearly all actives have a fitted effect of over 55% in size
[2] = qHTS assay for identifying genotoxic compounds that show differential cytotoxicity against isogenic chicken DT40 cell lines with known DNA damage response pathways - Rad54/Ku70 mutant cell line (AID 743015); note: nearly all actives have a fitted effect of over 60% in size; note: potency is the fitted concentration of half-maximal effect
[3] = qHTS assay to identify small molecule antagonists of the androgen receptor (AR) signaling pathway - cell viability counter screen (AID 743033; note: nearly all actives have a fitted effect of over 45% in size)
[4] = qHTS assay to identify small molecule antagonists of the androgen receptor (AR) signaling pathway using the MDA cell line - cell viability counter screen (AID 743041; note: nearly all actives have a fitted effect of over 45% in size)
In short: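 R1881-driven MDA-kb2 AR-luc cells, 3,000/well, were dosed with library compounds for 16 h; cell health came from CellTiter-Fluor fluorescence in the reporter wells.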

[5] = qHTS assay to identify small molecule antagonists of the thyroid receptor (TR) signaling pathway - cell viability counter screen (AID 743064); note: nearly all actives have a fitted effect of over 50% in size
In short: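 GH3.TRE-Luc rat pituitary cells dosed after 4 hr plating, co-stimulated with T3 at 1 nM final, incubated 23.5 h at 37 C. Viability measured in the same wells by CellTiter-Fluor fluorescence after 30 min further at 37 C.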

[6] = qHTS assay for identifying genotoxic compounds that show differential cytotoxicity against isogenic chicken DT40 cell lines with known DNA damage response pathways - Rev3 mutant cell line (AID 743014); note: nearly all actives have a fitted effect of over 55% in size; note: potency is the fitted concentration of half-maximal effect
[7] = target: Androgen receptor (Homo sapiens) (UniProt P10275); experiment: qHTS assay to identify small molecule antagonists of the androgen receptor (AR) signaling pathway (AID 743035; active = well fitted inhibition curve with a large enough effect in the signal ratio in the repeat runs, not every such curve was filed as active; the % refers to the signal ratio)
In short: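 Beta-lactamase FRET read (2 h RT incubation with LiveBLAzer B/G) following 16 h of compound plus R1881 treatment of AR-UAS-bla HEK293 cells, which had been pre-incubated 4 h at 37C.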

[8] = target: Androgen receptor (Homo sapiens) (UniProt P10275); experiment: qHTS assay to identify small molecule agonists of the androgen receptor (AR) signaling pathway using the MDA cell line (AID 743040; note: nearly all actives have a fitted effect of over 20% in size)
In short: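 After a 5 h incubation at 37C and 0% CO2, MDA-kb2 reporter cells were dosed with compounds in DMSO and kept 16 h under the same conditions. Luciferase activity was then read as luminescence with ONE-Glo.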

[9] = target: Androgen receptor (Homo sapiens) (UniProt P10275); experiment: qHTS assay to identify small molecule antagonists of the androgen receptor (AR) signaling pathway using the MDA cell line (AID 743042; note: nearly all actives have a fitted effect of over 55% in size)
In short: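 Antagonist mode: compounds plus R1881 agonist added to MDA-kb2 AR-luc cells, incubated 16 h at 37C. Luciferase reporter luminescence quantified, with multiplexed CellTiter-Fluor readout for cell viability.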

Measured: Potency
% is set by controls: 0 for no effect and ±100 for the full control effect.

Androgen receptor (Homo sapiens), sequence (P10275 whole entry, looked up): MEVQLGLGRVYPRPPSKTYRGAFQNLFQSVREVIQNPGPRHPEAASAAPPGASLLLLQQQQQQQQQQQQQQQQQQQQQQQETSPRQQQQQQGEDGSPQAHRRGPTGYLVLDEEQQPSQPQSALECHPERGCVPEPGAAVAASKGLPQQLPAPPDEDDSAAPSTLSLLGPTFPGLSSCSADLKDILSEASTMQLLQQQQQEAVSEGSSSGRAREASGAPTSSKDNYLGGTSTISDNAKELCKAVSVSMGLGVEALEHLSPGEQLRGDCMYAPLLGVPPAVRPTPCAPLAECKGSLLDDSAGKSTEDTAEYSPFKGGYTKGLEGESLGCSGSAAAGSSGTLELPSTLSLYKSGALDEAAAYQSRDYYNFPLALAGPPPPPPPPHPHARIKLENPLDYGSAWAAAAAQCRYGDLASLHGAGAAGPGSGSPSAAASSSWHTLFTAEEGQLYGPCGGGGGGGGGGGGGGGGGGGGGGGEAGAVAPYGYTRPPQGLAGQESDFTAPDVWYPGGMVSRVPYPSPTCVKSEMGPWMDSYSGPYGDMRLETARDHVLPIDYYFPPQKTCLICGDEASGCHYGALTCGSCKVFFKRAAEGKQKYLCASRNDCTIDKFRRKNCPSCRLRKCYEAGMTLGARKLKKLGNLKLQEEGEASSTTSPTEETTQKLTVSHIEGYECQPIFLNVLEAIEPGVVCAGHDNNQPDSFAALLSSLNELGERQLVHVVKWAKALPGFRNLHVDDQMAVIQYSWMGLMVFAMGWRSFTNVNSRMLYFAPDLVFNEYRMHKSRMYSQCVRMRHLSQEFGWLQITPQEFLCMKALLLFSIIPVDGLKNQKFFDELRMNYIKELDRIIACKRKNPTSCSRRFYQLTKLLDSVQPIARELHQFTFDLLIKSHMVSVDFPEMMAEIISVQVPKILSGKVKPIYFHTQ

CCOCCOCCOCCO
inactive: [1] | [2] | [3] | [4] | [5]

CC(=O)OCc1ccco1
active: [6] 27.3 µM
inactive: [1] | [2] | [3] | [4] | [5]

CCNc1cccc(C)c1
inactive: [1] | [2] | [3] | [4]

CCc1ccccc1CC
not listed: [7] | [8] | [9]
inactive: all other assays above

O=C(O)c1ccc(S(=O)(=O)N(Cl)Cl)cc1
inactive and 24.5 µM (active): [2]
inactive: [1] | [3] | [4]
active: [6] 43.5 µM

O=c1[nH]cnc2[nH]ncc12
inactive: [1] | [2] | [3] | [4] | [5]

c1ccc2c(c1)Cc1ccccc1-2
inactive and 61.1 µM (active): [6] | [2]
inactive: [1] | [3] | [4] | [5]

CCO[Si](CCCN)(OCC)OCC
not listed: [7] | [8] | [9]
inactive: all other assays above

CC(=O)OCCOC(C)=O
not listed: [7] | [8] | [9]
inactive: all other assays above

CC(C)(C)c1cc(Cc2cc(C(C)(C)C)c(O)c(C(C)(C)C)c2)cc(C(C)(C)C)c1O
inactive and 54.5 µM (active): [2]
active: [6] 61.1 µM
inactive: [1] | [3] | [4] | [5]

Cc1ccc(S(=O)(=O)N=C=O)cc1
inactive: [1] | [2] | [3] | [4] | [5]

C=C(C)[C@H]1CC=C(C)C(=O)C1
not listed: [7] | [8] | [9]
inactive: all other assays above

CCCCCCCCCCCCCCCC(=O)OC(C)C
inactive: [1] | [2] | [3] | [4] | [5]

CN(C)c1ccc(O)c2c1C[C@H]1C[C@H]3[C@H](N(C)C)C(=O)C(C(N)=O)=C(O)[C@@]3(O)C(=O)C1=C2O
active: [2] 23.7 µM [middle of 4 runs]
inactive: [1] | [3] | [4]

CCOC(=O)n1ccn(C)c1=S
inactive: [1] | [3] | [4]

O=C(OCC1CCC2OC2C1)C1CCC2OC2C1 (stereo not drawn)
active: [6] 10.1 µM and 9.69 µM
inactive: [1] | [2] | [3] | [4] | [5]

C[C@]12CC[C@@H]3c4ccc(O)cc4CC[C@H]3[C@@H]1C[C@@H](O)[C@@H]2O
inactive: [1] | [3] | [4] | [5]

CC(C)c1cccc(C(C)C)c1
not listed: [7] | [8] | [9]
inactive: all other assays above

CCCCCCCC=O
inactive: [1] | [2] | [3] | [4]

O=[N+]([O-])c1ccc2nc[nH]c2c1
not listed: [7] | [8] | [9]
inactive: all other assays above

CCCCCCO
not listed: [7] | [8] | [9]
inactive: all other assays above

NCCN1CCNCC1
inactive: [1] | [2] | [3] | [4] | [5]

COc1cc(OC)c(C(=O)CCCN2CCCC2)c(OC)c1
not listed: [6]
inactive: all other assays above

CCCCC(C=O)CC (stereo not drawn)
inactive: [1] | [6] | [2] | [3] | [4]

CC(CCO)CC(C)(C)C (stereo not drawn)
not listed: [6]
inactive: all other assays above

CC(C)=CCl
34.8 µM (active) and inactive: [6]
inactive: [1] | [2] | [3] | [4]

CC1(C)OC[C@@H]2O[C@@]3(C(=O)O)OC(C)(C)O[C@H]3[C@@H]2O1
not listed: [7] | [8] | [9]
inactive: all other assays above

CC(CCl)OP(=O)(OC(C)CCl)OC(C)CCl (stereo not drawn)
inactive: [1] | [6] | [2] | [3] | [4]

CCCCCCCCCCCC(=O)OC
inactive: [1] | [6] | [2] | [3] | [4]

Cc1ccc2ncccc2c1
not listed: [7] | [8] | [9]
inactive: all other assays above

C=CC[N+](C)(C)CC=C
not listed: [7] | [8] | [9]
inactive: all other assays above

COc1ccc(OC)cc1
inactive: [1] | [2] | [3] | [4]

CC(C)OP(=O)(CP(=O)(OC(C)C)OC(C)C)OC(C)C
inactive: [1] | [6] | [2] | [3] | [4]
